Test systems include T-47D breast; BT-549 breast; MCF7 breast; HCT-116 colon; HCC-2998 colon; KM12 colon; MDA-MB-435 melanoma; SW-620 colon.
What all share (assay): NCI-60 one-dose screen, 48 h (100 = growth as untreated, 0 = no growth, -100 = all killed)
Details in all cases: 10 µM unless noted

Compounds without any hit were thinned out: in the full panel of roughly 83,000, 20% have a hit.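 Negative percent growth values reflect cell death: -40 means 40% of the cells present at the start died, and -100 means all died.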 Unmarked numbers belong to inactive results. Activity calls are given as the source filed them. Rule for the calls: active = growth percent below 10; inactive = the rest.

Take `COc1ccc(-c2cc(-c3cc(OC)ccc3O)[nH]c(=O)c2C#N)cc1`: the growth in the experiment on T-47D breast was 45.6%; in the experiment on BT-549 breast it was 22.1%; with MCF7 breast, 46.4%; with HCT-116 colon, 33.6%; in the experiment with HCC-2998 colon, 72.9%; with KM12 colon, 41.8%.
For `Nc1c(C(=O)Nc2ccccc2)sc2nc3c(cc12)CCCCCC3`, the growth with T-47D breast is 38.2%; with MDA-MB-435 melanoma it was -17% (active); in the experiment with SW-620 colon, 27.5%; with MCF7 breast, 12.1%; in the experiment on HCT-116 colon, 2.39% (active); with HCC-2998 colon, 13.4%. For the same compound, the growth in the experiment with KM12 colon is 15.8%.
`CN1CCN(CCCOc2ccc3nc(Nc4cc(Cl)cc(Cl)c4)ccc3c2)CC1`: the growth in the experiment with T-47D breast was -68.6% (active); in the experiment with BT-549 breast it was -43.2% (active); in the experiment on SW-620 colon, -82.1% (active); in the experiment with MCF7 breast it was -89.2% (active); with HCT-116 colon, -78.2% (active); in the experiment on KM12 colon, -88.7% (active).
As to `Cc1nc(Nc2ccc(NC(=S)Nc3ccccc3)cc2)nc2nc(SCc3ccccc3)[nH]c(=O)c12`, the growth was 88.5% in the experiment with T-47D breast; 109% in the experiment with MDA-MB-435 melanoma; 108% in the experiment on SW-620 colon; 87.3% with MCF7 breast; 112% with HCT-116 colon; 111% with HCC-2998 colon. In addition, in the experiment with KM12 colon, the growth is 107%.
For `O=c1[nH]c(=O)n(C2CC(O)C(CO)O2)cc1CO` (configuration not stated), the growth in the experiment with T-47D breast was 87.7%; in the experiment with BT-549 breast, 82.1%; in the experiment on SW-620 colon it was 96.6%; with MCF7 breast, 65.4%; with KM12 colon it was 103%.
In the case of `Cl.[Pt].[c-]1ccccc1-c1ccccn1.c1ccc(P(c2ccccc2)C([PH+](c2ccccc2)c2ccccc2)[PH+](c2ccccc2)c2ccccc2)cc1`, the growth was 27.8% in the experiment with T-47D breast; 27% in the experiment on BT-549 breast; 13.6% in the experiment on SW-620 colon; 7.37% (active) in the experiment on HCT-116 colon; 24.9% in the experiment on HCC-2998 colon; 5.04% (active) in the experiment with KM12 colon.
`C/C(Cc1ccc(Cl)cc1)=C(/c1ccc(Cl)cc1)c1ccc(OCCN(C)C)cc1`: the growth in the experiment with T-47D breast is 47.9%; with BT-549 breast, 103%; in the experiment on SW-620 colon, -32.4% (active); with MCF7 breast, 11%; in the experiment with HCT-116 colon, 16.5%; with HCC-2998 colon, 1.6% (active). In the experiment on KM12 colon, the growth is 27.9%.
`CCNCCNc1cc(-c2ccc(Cl)cc2)c(C#N)c2nc3ccccc3n12`: the growth in the experiment on T-47D breast was -60% (active); with BT-549 breast it was -33.4% (active); in the experiment with SW-620 colon, -71.9% (active); in the experiment on MCF7 breast it was -22.8% (active); in the experiment with HCT-116 colon, -78% (active); in the experiment with HCC-2998 colon, 4.11% (active). Also, the growth in the experiment with KM12 colon was 27.8%.
Regarding `Cc1cnc(Nc2ccc(N3CCN(C)CC3)cc2)nc1Nc1ccc(Cl)c(NS(=O)(=O)C(C)(C)C)c1`, the growth was 39.8% in the experiment with T-47D breast; -5.14% (active) in the experiment with BT-549 breast; 1.76% (active) in the experiment on SW-620 colon; 5.84% (active) in the experiment with MCF7 breast; 8.83% (active) with HCT-116 colon; -48.1% (active) with HCC-2998 colon. In addition, the growth in the experiment on KM12 colon was 8.8% (active).
In the case of `CN1CCN(C2=C(Cl)C(=O)c3ccccc3C2=O)CC1`, the growth is 80.8% with T-47D breast; -75% (active) in the experiment on MDA-MB-435 melanoma; 98.8% in the experiment with SW-620 colon; 54.9% with MCF7 breast; 10.2% in the experiment on HCT-116 colon; 86.5% in the experiment with HCC-2998 colon.
In the case of `NC(N)=N/N=C(/c1ccccc1)c1ccccc1F`, the growth in the experiment with T-47D breast is 3.86% (active); with BT-549 breast, 70.8%; in the experiment on MCF7 breast it was 15.9%; in the experiment with HCT-116 colon, -28.7% (active); in the experiment on HCC-2998 colon it was 2.85% (active); with KM12 colon, 13.8%.
For the compound `CN(C)c1ccc(/C=C2\C=C(c3ccccc3)N(CCc3ccccc3)C2=O)cc1`, the growth in the experiment on T-47D breast was 82.3%; in the experiment with BT-549 breast, 71.3%; in the experiment on SW-620 colon, 61.4%; in the experiment with MCF7 breast, 60%; with HCT-116 colon it was 42.2%; in the experiment with HCC-2998 colon, 75.5%. For the same compound, in the experiment with KM12 colon, the growth is 89.8%.
In the case of `COc1cccc(-c2nc3sccn3c2-c2ccnc(NCCNS(=O)(=O)c3c(Cl)cccc3Cl)c2)c1`, the growth in the experiment on T-47D breast was 6.81% (active); in the experiment on BT-549 breast, 30.4%; in the experiment with SW-620 colon, 74.1%; in the experiment with MCF7 breast, 58.4%; in the experiment with HCT-116 colon, 48.8%; in the experiment on KM12 colon, 46.7%.
For `O=C(O)c1ccc(CO)o1`, the growth in the experiment with T-47D breast was 105%; with MDA-MB-435 melanoma it was 109%; in the experiment on SW-620 colon it was 104%; in the experiment on MCF7 breast, 84.1%; in the experiment with HCT-116 colon, 103%; with HCC-2998 colon it was 111%. In addition, the growth in the experiment with KM12 colon was 106%.
For the compound `O=C(Oc1ccc[nH]c1=O)c1cc([N+](=O)[O-])cc([N+](=O)[O-])c1`, the growth with T-47D breast was 109%; in the experiment with BT-549 breast, 75.6%; in the experiment with SW-620 colon it was 107%; in the experiment with MCF7 breast it was 96.2%; with KM12 colon, 116%.
As to `CC(C)n1nc(C#Cc2cccc(NC(=O)c3cccc(C(F)(F)F)c3)c2)c2c(N)ncnc21`, the growth with BT-549 breast was 9.72% (active); with MDA-MB-435 melanoma, 2.12% (active); in the experiment on SW-620 colon, 1.28% (active); with MCF7 breast, 14.4%; in the experiment with HCT-116 colon, -50.6% (active); in the experiment on HCC-2998 colon, 2.89% (active). Moreover, in the experiment on KM12 colon, the growth is 3.28% (active).
As for `COC1=CC(c2ccc[nH]2)=N/C1=C\c1[nH]c(C)c(C(=O)OCCn2cc(CCC[C@@H]3Cc4cc(O)ccc4C4CC[C@]5(C)[C@@H](O)CC[C@H]5C43)nn2)c1C` (some centres not stated), the growth was 102% in the experiment with T-47D breast; 80% in the experiment on MDA-MB-435 melanoma; 56.3% in the experiment on SW-620 colon; 96% with MCF7 breast; 81.6% in the experiment on HCT-116 colon; 85.7% with HCC-2998 colon. Also, the growth in the experiment with KM12 colon was 66.9%.
`O=C1c2ccccc2C2(c3ccc(O)cc3)c3ccccc3Oc3cccc1c32` (configuration not stated): the growth in the experiment with BT-549 breast was 55.1%; in the experiment with MDA-MB-435 melanoma, -3.86% (active); in the experiment with SW-620 colon it was 22.7%; in the experiment on MCF7 breast, 23.1%; with HCT-116 colon, 14.1%; with HCC-2998 colon, 34.6%. For the same compound, the growth in the experiment on KM12 colon is 15%.
Turning to `CCC(O)(C(c1ccccc1)c1ccccn1)C(c1ccccc1)c1ccccn1` (configuration not stated), the growth with T-47D breast was 92.3%; in the experiment with MDA-MB-435 melanoma, 117%; in the experiment with SW-620 colon, 120%; with MCF7 breast, 101%; in the experiment with HCT-116 colon it was 99.4%; in the experiment with KM12 colon, 106%.

The values above are taken from PubChem BioAssay (NCI).
